“And” between values parts separate entries of the source, which are not always exact repeats. Equal entries are not always repeated. Inconclusive results are not listed. The source holds several records for some structures; these can differ, active in one and inactive in another. The source made the active and inactive calls. Unless noted, the call rests on the fitted dose curve; in most records, active means well fitted curve in the direction sought with a large enough effect in the repeat runs; inconclusive means weak or mixed curves; inactive means no such curve, though single readings can be large; an effect the other way counts as inactive or inconclusive.
Tests used:
[1] = qHTS assay for small molecules that induce genotoxicity in human embryonic kidney cells expressing luciferase-tagged ATAD5 (AID 651632); further: nearly all actives have a fitted effect of over 15% in size
How it was run: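 Reporter cells (HEK293T) express luciferase-tagged ATAD5, a protein that accumulates after DNA damage. Treat 16 hr at 37C/5% CO2, add Amplite, wait 30 min at RT, and read luminescence.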

[2] = qHTS assay for small molecule agonists of the p53 signaling pathway - cell viability (AID 651633; calls by dose curve; further: nearly all actives have a fitted effect of over 30% in size; further: potency means the concentration at half of the fitted maximal effect)
How it was run: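 Viability counter-read: CellTiter-Glo luminescence (30 min, room temperature) in the same p53RE-bla plates. These plates had been exposed to compounds for 16 h at 37 C.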

[3] = qHTS assay for small molecules that induce genotoxicity in human embryonic kidney cells expressing luciferase-tagged ATAD5 - cell viability (AID 651634; calls by dose curve; further: nearly all actives have a fitted effect of over 25% in size; further: potency means the concentration at half of the fitted maximal effect)
How it was run: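 Seeding of 2,000 HEK293T ATAD5-luciferase cells per well preceded pin-tool compound transfer. Plates sat 15.5 hr at 37C under 5% CO2, then fluorescence was read after 30 min with CellTiter-Fluor.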

[4] = qHTS assay for small molecule disruptors of the mitochondrial membrane potential - cell viability (AID 720634; calls by dose curve; further: nearly all actives have a fitted effect of over 20% in size; further: potency means the concentration at half of the fitted maximal effect)
How it was run: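 Measuring cytotoxicity alongside mitochondrial potential, the screen quantified ATP by luminescence in HepG2 cells after 1 hr compound incubation and a 30 min room-temperature CellTiter-Glo step.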

[5] = qHTS assay to test for compound auto fluorescence at 590 nm (red) in HepG2 cells (AID 720674)
How it was run: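 We screened compounds on adherent HepG2 cells, incubating them for an hour at 37 C in 5% CO2 before reading emission at 590 nm under 540 nm excitation; values reflect equivalence to Rose Bengal sodium fluorescence.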

[6] = qHTS assay to test for compound auto fluorescence at 535 nm (green) in HepG2 cells (AID 720675)
[7] = qHTS assay to test for compound auto fluorescence at 460 nm (blue) in HEK293 cells (AID 720678)
How it was run: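 HEK293 cells (2,000 per well, medium with 10% dialyzed FBS) attached for 4-5 hr at 37C, then received compound and stood overnight at 37C, 5% CO2. Blue fluorescence was read at Ex/Em 405/460 nm and expressed relative to triamterene.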

[8] = qHTS assay to test for compound auto fluorescence at 590 nm (red) in HEK293 cells (AID 720679)
How it was run: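 HEK293 cells (2,000/well, medium with 10% dialyzed FBS) attached for 4-5 hr at 37C, received 23 nL compound and were incubated overnight at 37C, 5% CO2. Red fluorescence was then read at 540/590nm Ex/Em, referenced to Rose Bengal sodium.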

[9] = qHTS assay to test for compound auto fluorescence at 535 nm (green) in HEK293 cells (AID 720680)
[10] = qHTS assay to test for compound auto fluorescence at 460 nm (blue) in HEK293 cell free culture (AID 720681)
How it was run: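 Blue fluorescence (Ex 405/Em 460 nm, triamterene-equivalent) was read immediately after pin transfer of compound or DMSO into medium (DMEM, 10% FBS) without cells.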

[11] = qHTS assay to test for compound auto fluorescence at 590 nm (red) in HEK293 cell free culture (AID 720683)
How it was run: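 Red-channel autofluorescence of compounds in culture medium (DMEM, 10% FBS), no cells, measured at 540/590 nm. Rose Bengal sodium is the reference fluorophore for equivalence.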

[12] = qHTS assay to test for compound auto fluorescence at 590 nm (red) in HepG2 cell free culture (AID 720684)
How it was run: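 Steps: dispense MEM/10% FBS medium, no cells; pin compound or DMSO vehicle; read red channel, Ex/Em 540/590 nm. Output given as Rose Bengal sodium equivalents.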

[13] = qHTS assay to test for compound auto fluorescence at 460 nm (blue) in HepG2 cells (AID 720687)
How it was run: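 Blue-channel autofluorescence (Ex/Em 405/460 nm, triamterene-equivalent) was measured after 1 hr compound exposure at 37 C, 5% CO2. Cells were HepG2, plated overnight at 37 C in MEM plus 10% FBS.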

[14] = target: Glucocorticoid receptor (Homo sapiens) (UniProt P04150); test: qHTS assay to identify small molecule agonists of the glucocorticoid receptor (GR) signaling pathway (AID 720691; active means well fitted activation curve with a large enough effect in the signal ratio in the repeat runs, not every such curve was filed as active; the % refers to the signal ratio)
How it was run: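 Reporter read-out: fluorescence intensity following 2 h room-temperature LiveBLAzer B/G FRET substrate loading. Prior step: GR-bla HeLa cells held 4 h, then treated 18 h at 37 C.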

[15] = qHTS assay for small molecule disruptors of the mitochondrial membrane potential (AID 720635); further: potency means the concentration at half of the fitted maximal effect
How it was run: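 Mitochondrial membrane potential tracked with Mito-MPS dye, red aggregates (ex 540/em 590 nm) against green monomers (ex 490/em 535 nm). Compound treatment 1 hr at 37C, dye 30 min in HepG2.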

[16] = qHTS assay to test for compound auto fluorescence at 460 nm (blue) in HepG2 cell free culture (AID 720685)
How it was run: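 Compound (23 nL) or DMSO pinned into cell-free MEM with 10% FBS; blue fluorescence read at 405/460 nm excitation/emission, expressed as auto-fluorescence equivalency to triamterene.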

[17] = qHTS assay to test for compound auto fluorescence at 535 nm (green) in HepG2 cell free culture (AID 720686)
[18] = qHTS assay to test for compound auto fluorescence at 535 nm (green) in HEK293 cell free culture (AID 720682)
How it was run: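 Green-label autofluorescence (485 nm excitation, 535 nm emission) measured on compound added to cell-free culture medium (DMEM, 10% FBS). Output is expressed relative to fluorescein.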

[19] = target: Glucocorticoid receptor (Homo sapiens) (UniProt P04150); test: qHTS assay to identify small molecule antagonists of the glucocorticoid receptor (GR) signaling pathway (AID 720692; active means well fitted inhibition curve with a large enough effect in the signal ratio in the repeat runs, not every such curve was filed as active; the % refers to the signal ratio; further: potency means the concentration at half of the fitted maximal effect)
How it was run: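 Dexamethasone (5 nM final) stimulated a stably integrated GRE-beta-lactamase reporter in HeLa cells during 18 h co-incubation with compounds; signal was quantified as fluorescence intensity of B/G FRET substrate after 2 h.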

Measured: Potency

Chain of Glucocorticoid receptor (Homo sapiens) (P04150 whole entry, looked up): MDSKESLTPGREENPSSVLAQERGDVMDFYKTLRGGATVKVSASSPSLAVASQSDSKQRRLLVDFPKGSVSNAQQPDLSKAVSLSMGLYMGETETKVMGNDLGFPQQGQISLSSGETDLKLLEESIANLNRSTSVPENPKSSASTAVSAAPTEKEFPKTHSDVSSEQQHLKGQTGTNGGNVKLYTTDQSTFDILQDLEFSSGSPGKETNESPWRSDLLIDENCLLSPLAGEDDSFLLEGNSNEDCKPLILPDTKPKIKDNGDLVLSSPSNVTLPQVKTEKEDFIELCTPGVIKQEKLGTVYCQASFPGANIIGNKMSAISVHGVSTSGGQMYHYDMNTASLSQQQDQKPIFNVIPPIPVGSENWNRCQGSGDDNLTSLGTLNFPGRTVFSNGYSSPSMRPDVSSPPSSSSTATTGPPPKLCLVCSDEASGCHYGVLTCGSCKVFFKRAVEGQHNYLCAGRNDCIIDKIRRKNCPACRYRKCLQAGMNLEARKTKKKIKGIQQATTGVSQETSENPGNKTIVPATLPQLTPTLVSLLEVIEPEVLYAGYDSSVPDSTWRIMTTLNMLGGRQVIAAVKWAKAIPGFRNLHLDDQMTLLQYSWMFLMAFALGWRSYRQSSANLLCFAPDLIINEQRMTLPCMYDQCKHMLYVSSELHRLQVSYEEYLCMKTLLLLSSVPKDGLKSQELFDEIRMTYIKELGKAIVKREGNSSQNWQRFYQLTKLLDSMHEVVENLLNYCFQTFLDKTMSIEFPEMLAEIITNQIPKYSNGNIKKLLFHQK

COP(=O)(OC)SCn1c(=O)oc2cc(Cl)cnc21
not listed: [15] | [16] | [17] | [18] | [19]
inactive: all other assays above

CC(=O)C(Cl)(Cl)Cl
active: [3] 13.2 µM | [4] 0.209 µM | [15] 0.743 µM
not listed: [12] | [18] | [19]
inactive: all other assays above

CCC[CH2][Sn]([CH2]CCC)([CH2]CCC)[O]C(=O)c1ccccc1
active: [2] 0.611 µM | [3] 1.22 µM | [4] 2.17 µM | [15] 0.077 µM
not listed: [5] | [14] | [19]
inactive: all other assays above

O=c1ssc(Cl)c1Cl
active: [2] 54.5 µM | [3] 61.1 µM | [4] 61.1 µM | [19] 43.6 µM
not listed: [5] | [15]
inactive: all other assays above

O=C(NC(=O)c1c(F)cccc1F)Nc1cc(Cl)c(OC(F)(F)C(F)F)c(Cl)c1
active: [15] 19.3 µM
not listed: [14] | [16] | [18]
inactive: all other assays above

CCOCCOC(C)=O
not listed: [12] | [15] | [16] | [19]
inactive: all other assays above

O=[N+]([O-])c1cc([N+](=O)[O-])c2ccccc2c1
active: [15] 10.9 µM
not listed: [4] | [19]
inactive: all other assays above

Cc1cc(C)c(C2=C(OC(=O)CC(C)(C)C)C3(CCCC3)OC2=O)c(C)c1
active: [15] 12.8 µM
not listed: [4] | [5] | [19]
inactive: all other assays above

C[C@]12CC[C@H]3[C@@H](CCC4=CC(=O)CC[C@@]43C)[C@@H]1CC[C@@H]2O
active: [19] 2.44 µM
not listed: [12] | [15]
inactive: all other assays above

Clc1ccc(COC(Cn2ccnc2)c2ccc(Cl)cc2Cl)cc1 (configuration not stated)
active: [2] 29.8 µM and 27.2 µM | [3] 26.6 µM | [4] 26.6 µM | [15] 18.8 µM and 45.3 µM and 54.3 µM
not listed: [5] | [14] | [19]
inactive: all other assays above

CC(C)(C)c1cc([N+](=O)[O-])cc(C(C)(C)C)c1O
active: [2] 48.6 µM | [3] 13.7 µM | [15] 0.122 µM
not listed: [4] | [14] | [16] | [18] | [19]
inactive: all other assays above

COC12CC[C@@]3(C[C@@H]1C(C)(O)C(C)(C)C)[C@H]1Cc4ccc(O)c5c4[C@@]3(CCN1CC1CC1)[C@H]2O5 (some centres not stated)
active: [2] 54.1 µM | [3] 60.7 µM | [4] 54.1 µM | [15] 19.2 µM
not listed: [5] | [12] | [14] | [19]
inactive: all other assays above

CCCCOCN(C(=O)CCl)c1c(CC)cccc1CC
active: [19] 21.9 µM
not listed: [4] | [5] | [15]
inactive: all other assays above

O=S(=O)(c1ccc(Cl)cc1)c1ccc(Cl)cc1
not listed: [4] | [15] | [16] | [17] | [19]
inactive: all other assays above

CC(C)N1C(=O)N(c2ccccc2)CSC1=NC(C)(C)C
active: [4] 15.4 µM | [15] 38.6 µM
not listed: [2] | [19]
inactive: all other assays above

CCCCCCCCCC[N+](C)(C)CCCCCCCCCC
26.6 µM (active) and inactive: [4]
active: [2] 26.6 µM and 61.1 µM | [15] 8.41 µM and 24.3 µM
not listed: [3] | [14] | [17] | [19]
inactive: all other assays above

COc1ccc(OC)c(CC(C)N)c1 (configuration not stated)
not listed: [2] | [14] | [15] | [19]
inactive: all other assays above

OC(c1ccc(Cl)cc1)(c1ccc(Cl)cc1)C(Cl)(Cl)Cl
active: [2] 61.1 µM | [15] 6.11 µM
not listed: [3] | [4] | [5] | [14] | [18] | [19]
inactive: all other assays above

ClC1=C(Cl)[C@]2(Cl)[C@H]3[C@H]([C@H]4C=C[C@H]3C4)[C@@]1(Cl)C2(Cl)Cl
active: [15] 43.3 µM | [19] 49 µM
not listed: [2] | [4]
inactive: all other assays above

ClC1=C(Cl)[C@]2(Cl)[C@@H]3[C@@H]4C[C@@H]([C@H]5O[C@@H]45)[C@@H]3[C@@]1(Cl)C2(Cl)Cl
active: [2] 30.6 µM | [19] 36.7 µM
not listed: [4] | [15] | [16]
inactive: all other assays above

— PubChem BioAssay (Tox21)
